# Reference: ChEMBL document CHEMBL4888484, “Replenishing the malaria drug discovery pipeline: Screening and hit evaluation of the MMV Hit Generation Library 1 (HGL1) against asexual blood stage Plasmodium falciparum ,using a nano luciferase reporter read-out” (2022)
# The campaign covered roughly 150,000 compounds. About 540 (0.36%) showed an effect of 50% or more. Only a selection was taken, and strong results are over-represented in it overall.
# System: Plasmodium falciparum
# Assay: Primary screen in NF54 nanoGlo assay, in single point, at 2uM, 72h; a lower Z score goes with more inhibition
# Type: functional, Erythrocyte
# Conditions: timepoint 72 hour
Structure (SMILES),% Inhibition [%],Z score
Cc1cc(C(F)(F)F)n(C[C@@H](C)Cn2cc(-c3cncnc3)nn2)n1,-6,0.77
Cc1ccc(-c2c[n+](-c3ccc(OC(F)F)cc3)c3n2CCCCC3)cc1,66,-12.11
CN1CCC(NCCOCc2ccc(Cl)cc2Cl)CC1,0,0
Cc1cccc(OC2CN([C@@H](C)CCN(C)C)C2)c1,-19,2.04
Cc1nccc(NC(=O)N2C3CCC2CC(CCF)C3)n1 (configuration not stated),-5,0.79
C[C@H](NS(=O)(=O)c1cccc2nsnc12)c1nncn1C,-8,1.65
O=C1c2ccccc2C(=O)N1Cc1cnc(N2CCCCC2)s1,45,0.07
CN(C(=O)OC(C)(C)C)[C@H]1CCCN(C(=O)c2ccn(C)c(=O)c2)C1,3,-0.37
COC[C@](C)(CCO)NC(=O)Nc1cc(F)cc(Br)c1,-13,1.11
CCc1ccc(C2=C[C@@H](c3cccc(OC)c3)n3ncc(C(=O)Nc4ccc(C)cc4)c3N2)cc1,60,-5.98
CN1CCN(S(=O)(=O)N2CCN(Cc3cccn3C)CC2)CC1,7,-0.7
Cc1nn2c(-c3ccc(-c4ccccc4)cc3)ccnc2c1Cl,-12,1.64
CCCC(=O)N1CCN(c2cc(-n3cnc(C)c3C)ncn2)CC1,-12,1.96
Cc1cccc(CN(C(=O)C2CCCC2)c2ccc(CC(=O)NCCN3CCCC3)cc2)c1,20,-2.23
Cc1noc(C)c1S(=O)(=O)Nc1ccc2c(c1)OC1(CCCC1)O2,5,-0.73
CN(CC(C)(CO)CO)C(=O)c1ccsc1,6,-0.9
COc1ccc(-c2cc3nc(C)cc(N4CCN(C/C=C/c5ccccc5)CC4)n3n2)cc1OC,51,-9.31
COc1cccc(OC)c1-c1cncc(C(=O)NCC2CC2)c1,-9,1.48
Cc1ccc(-c2cn[nH]c2[C@H]2CCCN(C(=O)c3[nH]cnc3C)C2)cc1,-5,0.87
COc1ccc(C2N[C@H](C(=O)O)Cc3c2[nH]c2ccccc32)cc1 (some centres not stated),-14,2.25
CCC(=O)NCc1nc2c(n1C)CN(C(=O)c1ccc(CC)cc1)CC2,2,-0.2
CCOc1cc(CN2CC[S+]([O-])CC2)ccc1OC,6,-1.1

Structure (SMILES),% Inhibition [%],Z score
CC1CC(C(=O)Nc2[nH]c(=O)ncc2F)CC(C)(C)C1 (configuration not stated),92,-13.24
CCCN1CCC(NCc2ccc(-c3cccc(Cl)c3Cl)o2)CC1,55,-11.87
Cc1nc2ccccn2c(=O)c1CCN[C@@H](C)c1cccc(-n2cccn2)c1,0,0.05
CN1C(=O)c2ccccc2O[C@H]2CN(Cc3ccccc3)C[C@H]21,-9,1.36
Cc1cnn(C)c1CN1CCOC[C@H]1c1nc(-c2ccccc2)no1,16,-2.06
O=C(c1n[nH]c2c1CCc1ccccc1-2)N1CCCCCC1,-15,1.3
Cn1ccnc1CN1C[C@@H](F)C[C@H]1CNc1ncnc2c1CCCCC2,-4,0.8
Cc1nn(CCO)c(C)c1[C@@H]1NCCc2[nH]cnc21,-16,2.3
Nc1nc(C2CC(N)C2)cc(N2CCC(Oc3ccccc3Cl)CC2)n1 (configuration not stated),50,-7.79
COc1cc(-c2ccc(C(=O)N3CCC[C@H](O)C3)cc2)nc(OC)n1,2,-0.43
Cc1cccc(NC(=O)c2c[nH]c3nc(C)ccc3c2=O)c1,4,-0.5
CC(C)C(=O)N(Cc1ccc(OS(=O)(=O)C(C)C)cc1)CC1CC1,-21,4
O=C(Cc1ccc(N(Cc2ccc(F)cc2)C(=O)c2cccc(F)c2)cc1)NCc1ccccc1,-2,0.3
O=C(C[n+]1nc(-c2n[n+](CC(=O)c3ccccc3)c3n2CCCCC3)n2c1CCCCC2)c1ccccc1,6,-1.08
CCOC(=O)N1CCC(n2ccnc2-c2nccn2C(C)C)CC1,-11,1.32
NC(=O)C[C@H]1CCN(c2nc(-c3ccccn3)nc3c2CCC3)C1,-8,1.56
Cc1nc(C(=O)NC[C@@]23CCC[C@@H]2OCC3)c(-c2ccccc2)o1,0,-0.01
CNC(=O)[C@H](CNC(=O)c1ccc(=O)[nH]n1)Cc1ccc(F)cc1C,-8,1.4
CCc1cc2c(N3CC(c4ncc(C5CC5)cn4)C3)ncnc2s1,0,-0.06
CCn1cncc1CNC1CCN(c2ccc3c(c2)CCC3)CC1,-14,1.42
Cc1csc(CNC(=O)NCc2nnc3n2CCOCC3)c1,-2,0.17
CCN1CCOC(C(=O)N2CCCC(COc3ccccc3)C2)C1 (configuration not stated),-11,1.91

Structure (SMILES),% Inhibition [%],Z score
CCn1nccc1C=C(C)c1ncccn1,1,-0.23
CC1CC(C(=O)N[C@@H](C)c2cnccn2)CC(C)(C)C1 (some centres not stated),8,-0.99
CC(C)Cc1noc(CNC(=O)c2nn(C)cc2Cl)n1,-7,1.19
CCc1cccc(NC(=O)Cc2nc(-c3cccnc3)n[nH]2)c1,-13,2.1
COc1ccc(-c2cc3n(n2)C[C@@](C)(C(=O)NCc2ccccc2OC)N(c2cc(C)cc(C)c2)C3=O)cc1,9,-1.43
O=C(NCCc1n[nH]c(=O)[nH]1)c1c(F)cc(Br)cc1F,-3,0.32
COc1ccc(F)cc1S(=O)(=O)N1CCc2ncncc2C1,-3,0.62
O=C(Nc1cccnc1O)c1nc(C2CC2)n(-c2ccccc2)n1,33,-3.76
CC(C)c1cc(=O)[nH]c(-n2nc(C3CC3)cc2NC(=O)COc2ccc3ccccc3c2)n1,54,-12.73
Cn1cccc1CN[C@H]1CCOc2ccc(F)cc21,-10,1.36
CC1(C)C(NCC(O)COc2ccc(F)c(F)c2)[C@@H]2CCC[C@@H]21 (some centres not stated),61,-6.95
CCN(CC)C(=O)Nc1ccc(-c2c(C)nn(CC(N)=O)c2C)cc1,1,-0.2
COc1ccccc1CCNC(=O)c1ccccc1N1CCC(NS(=O)(=O)c2ccc(F)cc2)CC1,11,-1.5
COCCN(CCOC)C(=O)c1cnn(C)c1,-6,0.88
CCN(Cc1nc(C(N)=O)no1)Cc1c(F)cccc1Cl,-6,1.04
Cc1ccccc1NC(=O)[C@H]1c2cccc[n+]2CC(=O)N1c1ccc2c(c1)OCO2,-9,1.37
CC[N+](CC)(CC(=O)OC1CC2CCC1(C)C2(C)C)CC(=O)OC1CC2CCC1(C)C2(C)C (configuration not stated),77,-8.45
CN(C)c1ncc(CN[C@H]2[C@H](c3ccccc3)C2(C)C)cn1,10,-1.13
CNC(=O)c1ccc(OC)c(-c2ccc(NCCN3CCOCC3)nc2)c1,-7,1.05
CC1=CC(=[N+](CCO)CCO)C=C/C1=C(\c1ccc(N(CCO)CCO)cc1C)c1ccccc1Cl,86,-10.15
Cc1ccc(-c2ncc(CN3CCCC4(C3)OCCO4)s2)o1,-5,0.88
CCOc1cccc(-c2ccc3nc(-c4cccc(OC)c4)c(CCC(=O)NCCN4CCCC4)n3c2)c1,59,-11.14

Structure (SMILES),% Inhibition [%],Z score
Oc1ccccc1CNc1cccc2cccnc12,96,-8.95
CC(C)(C)c1cc(NC(=O)CCCc2ccccc2)n([C@H]2CCS(=O)(=O)C2)n1,-2,0.38
CCCCN(CC)CCNC(=O)C1CCN(C2=NS(=O)(=O)C(c3ccc(OC)cc3)=C2C)CC1,57,-3.61
CC(C)(C)C1CCC(O)(CNC(=O)NC2CCC(O)CC2)CC1 (configuration not stated),0,-0.1
FC(F)(F)C1CN(c2nc(-c3ccccn3)nc3c2CCC3)C1,75,-13.36
COC(C(=O)N1C[C@H](C(=O)O)[C@@H](c2ccc(Br)cc2)C1)C1CC1 (some centres not stated),-1,0.13
Cc1ccc(C)c(-c2cnn(CC3CC3)c2)c1,0,0.02
CCOC(=O)N1CCC(NC(=O)c2coc(NC(=O)Cc3c(C)noc3C)n2)CC1,18,-2.53
CC(C)C(=O)N[C@@H](N1CCCCCC1)C(Cl)(Cl)Cl,-15,2.02
Cn1nccc1NC(=O)Cn1ncc2cc(-c3cccc4cccnc34)ccc21,0,-0.05
CC1([C@@](O)(C#CC[N+]2(C)CCCCC2)c2ccccc2)CCCC1,60,-9.64
Cc1nnc(-c2ccc3ccn(CC(=O)Nc4ccc(F)c(Cl)c4)c3c2)o1,85,-10.55
Cc1ccc(C(=O)N2CCCC(C(=O)N3CCCC(c4nnc5ccccn45)C3)C2)cc1 (configuration not stated),-7,1.13
O=C(c1cccc(-c2noc(C3CCC3)n2)c1)N1CCN(c2ccccc2)CC1,-3,0.4
O=C(O)c1ccc2c(NC3CCCC3)ncnc2c1,-5,0.71
C[C@@H](C1CC1)N(CC(=O)Nc1ccc(F)cc1F)C1CC1,-12,1.76
Cc1nc(N2C(=O)N(C)C3(CCCC3)C2=O)oc1C,3,-0.31
Cc1nc(CNc2ccc(S(=O)(=O)CCO)cc2)cs1,-22,4.06
COc1ccc(-n2c(CN3CCCC3)n[nH]c2=O)c(C)c1,-9,0.87
C[C@@H](CN)N(C)c1ccnc2cc(Br)cnc12,99,-17.88
